# Results published in paper PMC8384837, “Expanding the binding specificity for RNA recognition by a PUF domain”.
# Assays:
# Experiment in all cases: yeast three-hybrid, YBZ-1, SC-Leu-His + 0.5 mM 3-AT, 4 days
# Conditions in all cases: tags: N-Gal4 AD-HA kept; label: inside an RPR1-promoter hybrid RNA with tandem MS2 sites; ssRNA
# PUM1 PUF domain R2-VFR = PUM1 PUF domain R2-VFR (Homo sapiens, UniProt Q14671 828-1176, N899V;Y900F;Q903R)
# Procedure, shortened: (§1)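 Pumilio-1 PUF domain libraries, randomized at the three base-contacting residues of each repeat, were co-expressed with matching RNA elements from a centromeric plasmid in strain YBZ-1, which carries a LexA–MS2 coat fusion and a HIS3 reporter. Transformants grew for four days on SC-Leu (input) or on SC-Leu-His + 0.5 mM 3-AT (selection), and the repeat regions were PCR-amplified and Illumina-sequenced. The interaction score is the log change in variant frequency from input to selection. That logarithm is base 2, with a pseudocount of 1 where a variant was absent.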
# PUM1 PUF domain R2-VHP = PUM1 PUF domain R2-VHP (Homo sapiens, UniProt Q14671 828-1176, N899V;Y900H;Q903P)
# Procedure, shortened: as §1
# PUM1 PUF domain R7-RRS = PUM1 PUF domain R7-RRS (Homo sapiens, UniProt Q14671 828-1176, S1079R;N1080R;E1083S)
# Procedure, shortened: as §1
# PUM1 PUF domain R7-KHF = PUM1 PUF domain R7-KHF (Homo sapiens, UniProt Q14671 828-1176, S1079K;N1080H;E1083F)
# Procedure, shortened: as §1
# PUM1 PUF domain R7-AVK = PUM1 PUF domain R7-AVK (Homo sapiens, UniProt Q14671 828-1176, S1079A;N1080V;E1083K)
# Procedure, shortened: as §1
# PUM1 PUF domain R7-QSN = PUM1 PUF domain R7-QSN (Homo sapiens, UniProt Q14671 828-1176, S1079Q;N1080S;E1083N)
# Procedure, shortened: as §1
# PUM1 PUF domain R7-KVV = PUM1 PUF domain R7-KVV (Homo sapiens, UniProt Q14671 828-1176, S1079K;N1080V;E1083V)
# Procedure, shortened: as §1
# PUM1 PUF domain R8-IWR = PUM1 PUF domain R8-IWR (Homo sapiens, UniProt Q14671 828-1176, N1122I;Y1123W;Q1126R)
# Procedure, shortened: as §1
# PUM1 PUF domain R8-AYR = PUM1 PUF domain R8-AYR (Homo sapiens, UniProt Q14671 828-1176, N1122A;Q1126R)
# Procedure, shortened: as §1
# PUM1 PUF domain R4-PTC = PUM1 PUF domain R4-PTC (Homo sapiens, UniProt Q14671 828-1176, N971P;H972T;Q975C)
# Procedure, shortened: as §1
# PUM1 PUF domain R3-CRD = PUM1 PUF domain R3-CRD (Homo sapiens, UniProt Q14671 828-1176, Q939D)
# Procedure, shortened: as §1
# PUM1 PUF domain R4-SNY = PUM1 PUF domain R4-SNY (Homo sapiens, UniProt Q14671 828-1176, N971S;H972N;Q975Y)
# Procedure, shortened: as §1
# PUM1 PUF domain R1-RTR = PUM1 PUF domain R1-RTR (Homo sapiens, UniProt Q14671 828-1176, S863R;R864T;Q867R)
# Procedure, shortened: as §1
# PUM1 PUF domain R1-RNQ = PUM1 PUF domain R1-RNQ (Homo sapiens, UniProt Q14671 828-1176, S863R;R864N)
# Procedure, shortened: as §1
# PUM1 PUF domain R1-VKK = PUM1 PUF domain R1-VKK (Homo sapiens, UniProt Q14671 828-1176, S863V;R864K;Q867K)
# Procedure, shortened: as §1
# PUM1 PUF domain R3-RNA = PUM1 PUF domain R3-RNA (Homo sapiens, UniProt Q14671 828-1176, C935R;R936N;Q939A)
# Procedure, shortened: as §1
# PUM1 PUF domain R2-RKW = PUM1 PUF domain R2-RKW (Homo sapiens, UniProt Q14671 828-1176, N899R;Y900K;Q903W)
# Procedure, shortened: as §1
# PUM1 PUF domain R8-AYR, sequence (Q14671 828-1176 N1122A/Q1126R): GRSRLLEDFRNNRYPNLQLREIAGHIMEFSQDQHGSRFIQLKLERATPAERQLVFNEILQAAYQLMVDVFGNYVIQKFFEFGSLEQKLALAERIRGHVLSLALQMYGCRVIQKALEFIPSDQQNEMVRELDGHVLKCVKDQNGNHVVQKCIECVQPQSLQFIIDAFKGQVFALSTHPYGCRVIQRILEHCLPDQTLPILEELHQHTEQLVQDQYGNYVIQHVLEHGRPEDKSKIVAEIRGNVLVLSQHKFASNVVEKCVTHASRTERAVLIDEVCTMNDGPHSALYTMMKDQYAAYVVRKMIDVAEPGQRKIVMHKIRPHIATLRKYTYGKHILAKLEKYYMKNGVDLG
# PUM1 PUF domain R7-QSN, sequence (Q14671 828-1176 S1079Q/N1080S/E1083N): as the sequence (Q14671 828-1176 N1122A/Q1126R) above, with S252Q, N253S, E256N, A295N, R299Q counted along it
# PUM1 PUF domain R2-RKW, sequence (Q14671 828-1176 N899R/Y900K/Q903W): as the sequence (Q14671 828-1176 N1122A/Q1126R) above, with N72R, Y73K, Q76W, A295N, R299Q counted along it
# PUM1 PUF domain R7-KVV, sequence (Q14671 828-1176 S1079K/N1080V/E1083V): as the sequence (Q14671 828-1176 N1122A/Q1126R) above, with S252K, N253V, E256V, A295N, R299Q counted along it
# PUM1 PUF domain R1-RNQ, sequence (Q14671 828-1176 S863R/R864N): as the sequence (Q14671 828-1176 N1122A/Q1126R) above, with S36R, R37N, A295N, R299Q counted along it
# PUM1 PUF domain R7-KHF, sequence (Q14671 828-1176 S1079K/N1080H/E1083F): as the sequence (Q14671 828-1176 N1122A/Q1126R) above, with S252K, N253H, E256F, A295N, R299Q counted along it
# PUM1 PUF domain R1-VKK, sequence (Q14671 828-1176 S863V/R864K/Q867K): as the sequence (Q14671 828-1176 N1122A/Q1126R) above, with S36V, R37K, Q40K, A295N, R299Q counted along it
# PUM1 PUF domain R3-RNA, sequence (Q14671 828-1176 C935R/R936N/Q939A): as the sequence (Q14671 828-1176 N1122A/Q1126R) above, with C108R, R109N, Q112A, A295N, R299Q counted along it
# PUM1 PUF domain R2-VFR, sequence (Q14671 828-1176 N899V/Y900F/Q903R): as the sequence (Q14671 828-1176 N1122A/Q1126R) above, with N72V, Y73F, Q76R, A295N, R299Q counted along it
# PUM1 PUF domain R2-VHP, sequence (Q14671 828-1176 N899V/Y900H/Q903P): as the sequence (Q14671 828-1176 N1122A/Q1126R) above, with N72V, Y73H, Q76P, A295N, R299Q counted along it
sequence,measurement,setting,value
GGCUAGAACUAGUGGAUCCCCCGGCGCCCGGCGGCUCGAGCCCGGGUAAGUGUAAAAAGUCUGCAUGCCGCCGGGCGCCAUGCCUGCAGGUCGACUCUAGAAAACAUG,binding signal,PUM1 PUF domain R2-VFR,5.64 log2 enrichment (interaction score)
same,binding signal,PUM1 PUF domain R2-VHP,2.73 log2 enrichment (interaction score)
GGCUAGAACUAGUGGAUCCCCCGGCGCCCGGCGGCUCGAGCCCGGGUAAGUCUAAAUAGUCUGCAUGCCGCCGGGCGCCAUGCCUGCAGGUCGACUCUAGAAAACAUG,binding signal,PUM1 PUF domain R7-RRS,4.47 log2 enrichment (interaction score)
same,binding signal,PUM1 PUF domain R7-KHF,2.94 log2 enrichment (interaction score)
GGCUAGAACUAGUGGAUCCCCCGGCGCCCGGCGGCUCGAGCCCGGGUAAGUUUAAAUAGUCUGCAUGCCGCCGGGCGCCAUGCCUGCAGGUCGACUCUAGAAAACAUG,binding signal,PUM1 PUF domain R7-RRS,4.29 log2 enrichment (interaction score)
same,binding signal,PUM1 PUF domain R7-AVK,4.11 log2 enrichment (interaction score)
same,binding signal,PUM1 PUF domain R7-QSN,4.28 log2 enrichment (interaction score)
same,binding signal,PUM1 PUF domain R7-KVV,2.62 log2 enrichment (interaction score)
GGCUAGAACUAGUGGAUCCCCCGGCGCCCGGCGGCUCGAGCCCGGGUAAGCGUAAAUAGUCUGCAUGCCGCCGGGCGCCAUGCCUGCAGGUCGACUCUAGAAAACAUG,binding signal,PUM1 PUF domain R8-IWR,5.25 log2 enrichment (interaction score)
same,binding signal,PUM1 PUF domain R8-AYR,4.07 log2 enrichment (interaction score)
GGCUAGAACUAGUGGAUCCCCCGGCGCCCGGCGGCUCGAGCCCGGGUAAGUGUAAAUAGUCUGCAUGCCGCCGGGCGCCAUGCCUGCAGGUCGACUCUAGAAAACAUG,binding signal,PUM1 PUF domain R8-IWR,3.98 log2 enrichment (interaction score)
same,binding signal,PUM1 PUF domain R4-PTC,3.57 log2 enrichment (interaction score)
same,binding signal,PUM1 PUF domain R3-CRD,5 log2 enrichment (interaction score)
same,binding signal,PUM1 PUF domain R4-SNY,2.33 log2 enrichment (interaction score)
same,binding signal,PUM1 PUF domain R8-AYR,4.26 log2 enrichment (interaction score)
GGCUAGAACUAGUGGAUCCCCCGGCGCCCGGCGGCUCGAGCCCGGGUAAGUGUAAAUCGUCUGCAUGCCGCCGGGCGCCAUGCCUGCAGGUCGACUCUAGAAAACAUG,binding signal,PUM1 PUF domain R1-RTR,1.13 log2 enrichment (interaction score)
same,binding signal,PUM1 PUF domain R1-RNQ,4.55 log2 enrichment (interaction score)
GGCUAGAACUAGUGGAUCCCCCGGCGCCCGGCGGCUCGAGCCCGGGUAAGUGUAAAUUGUCUGCAUGCCGCCGGGCGCCAUGCCUGCAGGUCGACUCUAGAAAACAUG,binding signal,PUM1 PUF domain R1-RTR,2.2 log2 enrichment (interaction score)
same,binding signal,PUM1 PUF domain R1-VKK,2.11 log2 enrichment (interaction score)
GGCUAGAACUAGUGGAUCCCCCGGCGCCCGGCGGCUCGAGCCCGGGUAAGUGUAAUUAGUCUGCAUGCCGCCGGGCGCCAUGCCUGCAGGUCGACUCUAGAAAACAUG,binding signal,PUM1 PUF domain R3-CRD,1.14 log2 enrichment (interaction score)
same,binding signal,PUM1 PUF domain R3-RNA,3.87 log2 enrichment (interaction score)
GGCUAGAACUAGUGGAUCCCCCGGCGCCCGGCGGCUCGAGCCCGGGUAAGUGUAAAGAGUCUGCAUGCCGCCGGGCGCCAUGCCUGCAGGUCGACUCUAGAAAACAUG,binding signal,PUM1 PUF domain R2-RKW,2.92 log2 enrichment (interaction score)
